Unmarked numbers belong to inactive results. Results filed as inconclusive are left out. This is one part of the list. Entries that show only a call come without a potency. The source made the active and inactive calls. Unless noted, calls come from the whole dose curve; as a rule, active = well fitted curve in the direction sought with a large enough effect; inconclusive = small, poorly fitted or top-dose-only effect, or another doubt; inactive = no such curve, though single readings can be large; an effect the other way counts as inactive or inconclusive.
Experiments:
[1] = biological target: Rap guanine nucleotide exchange factor 3 (Homo sapiens) (UniProt O95398); experiment: Confirmatory qHTS for agonist of cAMP-regulated guanine nucleotide exchange factor 3 (EPAC1) (AID 1645881);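 note: EPAC1 catalysed release of BODIPY-GDP from Rap1B seen as fluorescence loss; nearly all actives have a fitted effect of over 75% in size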
[2] = biological target: Rap guanine nucleotide exchange factor 4 (Homo sapiens) (UniProt Q8WZA2); experiment: Confirmatory qHTS for agonist of cAMP-regulated guanine nucleotide exchange factor 4 (EPAC2) (AID 1645884);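 note: nucleotide exchange releases bodipy-GDP from Rap1 and this lowers its fluorescence; nearly all actives have a fitted effect of over 65% in size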; note: potency is the fitted concentration of half-maximal effect
[3] = biological target: Rap guanine nucleotide exchange factor 4 (Homo sapiens) (UniProt Q8WZA2); experiment: Confirmatory qHTS for antagonist of cAMP-regulated guanine nucleotide exchange factor 4 (EPAC2) (AID 1645885); note: potency is the fitted concentration of half-maximal effect; nearly all actives have a fitted effect of over 25% in size
[4] = biological target: Rap guanine nucleotide exchange factor 3 (Homo sapiens) (UniProt O95398); experiment: Counterscreen qHTS for agonist of cAMP-regulated guanine nucleotide exchange factor 3 (EPAC1) (AID 1645889); note: nearly all actives have a fitted effect of over 40% in size
Summary of the method: (§1)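 Rap1B–BODIPY-GDP (250 nM) with 50 uM GDP; compounds pin-transferred to 9.74 nM–152 uM final (activator) or from 7.32 nM upwards (inhibitor). Fluorescence Ex/Em 480/540 nm read at 5 and 30 min, then after adding cAMP or buffer, at room temperature.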

[5] = NFAT Signaling Pathway (AID 444; active = well fitted curve in either direction with a large enough effect, not every such curve was filed as active;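 note: carbachol stimulus at about its EC50 of 1 µM final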); details: Jurkat NFAT-bla M1, carbachol, beta-lactamase ratio, 5 h; at 7.69 µM (top of the series) unless noted
Summary of the method: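 Jurkat cells with NFAT-driven β-lactamase reporter and co-expressed M1 receptor, stimulated with carbachol (final 1 uM, ~EC50), compound titration, 5 h at 37 °C. CCF4 loaded 1 h at RT; 460/530 nm ratio gave %activity and AC50.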

[6] = biological target: Glucocorticoid receptor (Homo sapiens) (UniProt P04150); experiment: GR-GFP Redistribution (AID 450;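 active = compounds whose dose series gives a full or clear partial fitted curve of increased nuclear translocation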; note: potency is the fitted concentration of half-maximal effect); details: U2OS GR-GFP nuclear translocation, laser cytometry, 2 h
[7] = biological target: Cytochrome P450 3A4 (Homo sapiens) (UniProt P08684); experiment: qHTS Assay for Inhibitors and Substrates of Cytochrome P450 3A4 (AID 884); note: potency is the fitted concentration of half-maximal effect; nearly all actives have a fitted effect of over 50% in size
Summary of the method: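 Luminescent readout of luciferin produced by CYP3A4 (20 nM) dealkylation of Luciferin-PPXE, 25 uM (its KM). NADPH-driven reaction ran 60 min at RT after 10 min compound preincubation; data scaled to 57 uM ketoconazole as 100% inhibition.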

[8] = biological target: Cytochrome P450 2C19 (Homo sapiens) (UniProt P33261); experiment: qHTS Assay for Inhibitors and Substrates of Cytochrome P450 2C19 (AID 899); note: potency is the fitted concentration of half-maximal effect; nearly all actives have a fitted effect of over 60% in size
Summary of the method: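 Luminescent read-out of luciferin formed from Luciferin-H EGE (10uM, equal to KM). Enzyme 5nM in 50mM KPO4; compound added, 10 min at 37C, then NADPH regenerating system for 60 min at 37C. Full inhibition defined by 57uM ketoconazole.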

[9] = biological target: DNA dC->dU-editing enzyme APOBEC-3G (Homo sapiens) (UniProt Q9HC16); experiment: qHTS for inhibitors of Vif-A3G interactions: Validation (AID 588379)
Summary of the method: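 Yellow fluorescence (Ex 488, Em 500-530) of Vif-coexpressing HeLa A3G-eYFP cells, scanned by Acumen cytometer, reports blocked A3G degradation. Cells plated at 700/well overnight at 37 deg C before compound addition, then a further overnight compound incubation at 37 deg C.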

[10] = Confirmation and Secondary Assay for Modulators of Hemoglobin Beta Chain Splicing at IVS2 654 locus (AID 910);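 note: HeLa cells stably carrying EGFP split by mutant beta-globin IVS2-654 intron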
Summary of the method: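 HeLa cells stably expressing EGFP interrupted by β-globin IVS2-654 intron, seeded overnight in Opti-MEM/2% FCS, then treated 2 days at 37 °C. Restored splicing read as total peak GFP intensity per well by laser scanning cytometry (488 nm excitation, 500–520 nm emission); 500 nM antisense PNA as control.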

[11] = Confirmation and Secondary Assay for Modulators of Hemoglobin Beta Chain Splicing at IVS2 705 locus (AID 930);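 note: HeLa cells stably expressing the EGFP-705 splicing reporter; GFP fluorescence per well restored by corrected splicing of the IVS2-705 intron in EGFP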
Summary of the method: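 First, HeLa EGFP-705 cells are seeded at 500/well in Optimem with 2% FCS and left overnight. Next, compound or DMSO is added for 2 days. Finally wells are laser-scanned and total peak GFP intensity scored.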

[12] = biological target: Lethal(3)malignant brain tumor-like protein 1 (Homo sapiens) (UniProt Q9Y468); experiment: qHTS Assay for the Inhibitors of L3MBTL1: Hit Validation (AID 540279); details: L3MBTL1 methyl-lysine binding inhibition, biochemical qHTS; note: potency is the fitted concentration of half-maximal effect; nearly all actives have a fitted effect of over 70% in size
Summary of the method: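 L3MBTL1 (50 nM final) preformed 30 min with biotinylated H3(1-15)K9me1 peptide (75 nM), then compound 30 min at room temperature. Streptavidin donor and nickel chelate acceptor AlphaScreen beads (10 ug/mL each final) added for 30 min before read.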

[13] = qHTS Assay for the Inhibitors of L3MBTL1: Hit Validationin AlphaScreen Counterscreen (AID 602224)
Summary of the method: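 Bead-only proximity control lacking target protein. Final 1 nM b-His6 with 10 ug/mL streptavidin donor and 10 ug/mL nickel chelate acceptor beads; 15 min compound exposure, then 30 min dark RT, then AlphaScreen read.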

[14] = biological target: Rap guanine nucleotide exchange factor 3 (Homo sapiens) (UniProt O95398); experiment: Counterscreen qHTS for antagonist of cAMP-regulated guanine nucleotide exchange factor 3 (EPAC1) (AID 1645888);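 note: fluorescence loss as bound BODIPY-GDP is released from Rap1B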
Summary of the method: as §1

Rap guanine nucleotide exchange factor 4 (Homo sapiens), sequence (Q8WZA2 whole entry, looked up): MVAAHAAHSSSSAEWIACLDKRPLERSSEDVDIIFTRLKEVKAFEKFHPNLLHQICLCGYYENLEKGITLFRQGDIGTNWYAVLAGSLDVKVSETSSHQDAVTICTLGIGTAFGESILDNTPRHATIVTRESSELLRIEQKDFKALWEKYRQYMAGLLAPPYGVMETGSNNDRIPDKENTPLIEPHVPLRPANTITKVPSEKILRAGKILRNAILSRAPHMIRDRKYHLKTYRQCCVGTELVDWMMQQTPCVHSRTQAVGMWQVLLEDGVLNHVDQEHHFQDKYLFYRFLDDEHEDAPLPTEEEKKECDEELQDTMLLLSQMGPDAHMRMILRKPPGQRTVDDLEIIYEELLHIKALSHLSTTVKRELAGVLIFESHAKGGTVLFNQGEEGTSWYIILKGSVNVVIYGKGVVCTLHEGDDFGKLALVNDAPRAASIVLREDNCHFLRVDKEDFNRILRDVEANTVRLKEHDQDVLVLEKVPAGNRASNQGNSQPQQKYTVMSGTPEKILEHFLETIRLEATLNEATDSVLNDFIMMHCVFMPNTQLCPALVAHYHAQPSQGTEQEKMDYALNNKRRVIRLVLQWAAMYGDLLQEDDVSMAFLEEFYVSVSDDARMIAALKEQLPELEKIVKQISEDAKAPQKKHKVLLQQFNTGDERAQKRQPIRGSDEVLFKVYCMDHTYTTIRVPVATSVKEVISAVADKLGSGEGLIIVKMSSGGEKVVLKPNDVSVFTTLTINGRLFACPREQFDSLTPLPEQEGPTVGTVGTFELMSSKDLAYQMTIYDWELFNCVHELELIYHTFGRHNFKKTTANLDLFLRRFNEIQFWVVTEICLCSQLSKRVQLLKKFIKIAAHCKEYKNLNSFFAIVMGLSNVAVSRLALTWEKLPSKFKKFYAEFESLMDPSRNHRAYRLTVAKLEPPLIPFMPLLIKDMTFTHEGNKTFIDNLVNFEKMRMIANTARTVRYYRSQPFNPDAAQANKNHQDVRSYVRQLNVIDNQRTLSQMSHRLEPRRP
Rap guanine nucleotide exchange factor 3 (Homo sapiens), sequence (O95398 whole entry, looked up): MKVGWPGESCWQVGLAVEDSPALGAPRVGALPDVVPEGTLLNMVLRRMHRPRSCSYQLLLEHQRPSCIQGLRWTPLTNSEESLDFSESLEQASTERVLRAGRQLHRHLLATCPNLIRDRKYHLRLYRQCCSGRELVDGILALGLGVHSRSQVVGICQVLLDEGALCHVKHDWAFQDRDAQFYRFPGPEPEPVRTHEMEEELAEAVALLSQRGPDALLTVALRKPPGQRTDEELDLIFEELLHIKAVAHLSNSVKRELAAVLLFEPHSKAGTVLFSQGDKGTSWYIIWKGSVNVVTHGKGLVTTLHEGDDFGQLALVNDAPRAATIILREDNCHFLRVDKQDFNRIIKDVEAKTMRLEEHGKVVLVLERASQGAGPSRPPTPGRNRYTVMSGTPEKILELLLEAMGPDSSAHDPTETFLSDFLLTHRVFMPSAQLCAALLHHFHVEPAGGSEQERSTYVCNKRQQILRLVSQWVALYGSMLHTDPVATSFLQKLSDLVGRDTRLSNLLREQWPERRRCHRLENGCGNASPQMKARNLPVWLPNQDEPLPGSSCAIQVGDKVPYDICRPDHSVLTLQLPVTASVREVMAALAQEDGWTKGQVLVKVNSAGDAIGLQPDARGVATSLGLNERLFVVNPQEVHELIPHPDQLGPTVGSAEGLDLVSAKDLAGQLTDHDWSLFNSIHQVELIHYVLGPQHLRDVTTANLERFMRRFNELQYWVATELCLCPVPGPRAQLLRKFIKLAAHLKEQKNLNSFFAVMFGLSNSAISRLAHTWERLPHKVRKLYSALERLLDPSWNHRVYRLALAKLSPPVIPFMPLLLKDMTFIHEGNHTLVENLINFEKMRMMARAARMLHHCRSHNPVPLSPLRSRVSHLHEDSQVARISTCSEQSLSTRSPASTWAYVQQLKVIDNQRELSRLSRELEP
Glucocorticoid receptor (Homo sapiens), sequence (P04150 whole entry, looked up): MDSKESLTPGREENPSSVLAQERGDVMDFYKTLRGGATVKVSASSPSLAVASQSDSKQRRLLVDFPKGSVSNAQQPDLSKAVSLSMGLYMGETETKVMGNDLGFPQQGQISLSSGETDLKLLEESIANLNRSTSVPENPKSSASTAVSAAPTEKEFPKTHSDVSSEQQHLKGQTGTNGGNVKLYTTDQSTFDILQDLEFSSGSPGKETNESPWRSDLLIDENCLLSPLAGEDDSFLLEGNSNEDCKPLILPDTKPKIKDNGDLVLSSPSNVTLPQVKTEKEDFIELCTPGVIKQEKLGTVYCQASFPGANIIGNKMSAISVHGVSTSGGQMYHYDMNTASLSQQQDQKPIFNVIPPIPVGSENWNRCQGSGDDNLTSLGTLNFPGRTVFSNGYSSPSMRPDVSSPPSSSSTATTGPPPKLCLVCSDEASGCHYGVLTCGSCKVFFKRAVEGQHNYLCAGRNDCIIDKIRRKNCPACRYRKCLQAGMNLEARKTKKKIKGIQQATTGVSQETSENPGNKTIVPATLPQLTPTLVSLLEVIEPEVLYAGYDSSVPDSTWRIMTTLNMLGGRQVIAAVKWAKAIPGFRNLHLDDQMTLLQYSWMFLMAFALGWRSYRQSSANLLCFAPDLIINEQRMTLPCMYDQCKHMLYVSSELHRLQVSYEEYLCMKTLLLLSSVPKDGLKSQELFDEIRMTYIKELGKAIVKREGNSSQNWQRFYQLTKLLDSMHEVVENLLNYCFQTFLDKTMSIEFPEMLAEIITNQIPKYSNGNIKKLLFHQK
Cytochrome P450 3A4 (Homo sapiens), sequence (P08684 whole entry, looked up): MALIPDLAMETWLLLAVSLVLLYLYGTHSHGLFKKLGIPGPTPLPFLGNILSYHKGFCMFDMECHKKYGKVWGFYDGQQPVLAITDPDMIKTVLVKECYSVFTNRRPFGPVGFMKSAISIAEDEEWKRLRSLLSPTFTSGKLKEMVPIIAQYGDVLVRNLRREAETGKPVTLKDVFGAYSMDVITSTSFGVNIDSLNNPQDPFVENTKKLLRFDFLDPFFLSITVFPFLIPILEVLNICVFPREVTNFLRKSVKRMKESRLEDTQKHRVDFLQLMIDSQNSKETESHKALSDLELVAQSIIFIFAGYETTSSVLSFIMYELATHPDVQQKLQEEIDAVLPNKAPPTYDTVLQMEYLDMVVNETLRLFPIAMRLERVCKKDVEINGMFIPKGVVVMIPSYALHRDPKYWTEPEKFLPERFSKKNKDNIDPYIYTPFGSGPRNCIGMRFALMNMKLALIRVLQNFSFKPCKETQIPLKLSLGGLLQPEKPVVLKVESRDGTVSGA
Cytochrome P450 2C19 (Homo sapiens), sequence (P33261 whole entry, looked up): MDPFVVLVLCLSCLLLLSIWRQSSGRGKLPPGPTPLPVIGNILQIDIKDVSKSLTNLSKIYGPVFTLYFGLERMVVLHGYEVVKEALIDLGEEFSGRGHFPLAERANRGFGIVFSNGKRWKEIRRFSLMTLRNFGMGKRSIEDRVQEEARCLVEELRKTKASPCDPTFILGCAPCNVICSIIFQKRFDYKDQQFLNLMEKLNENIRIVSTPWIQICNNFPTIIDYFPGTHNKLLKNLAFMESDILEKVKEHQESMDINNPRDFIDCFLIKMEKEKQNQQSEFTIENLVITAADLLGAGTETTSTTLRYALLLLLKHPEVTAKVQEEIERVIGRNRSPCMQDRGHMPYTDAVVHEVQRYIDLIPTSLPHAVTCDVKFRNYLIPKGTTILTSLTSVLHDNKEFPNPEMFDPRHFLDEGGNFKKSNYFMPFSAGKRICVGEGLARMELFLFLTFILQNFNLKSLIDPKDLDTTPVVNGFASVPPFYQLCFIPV
DNA dC->dU-editing enzyme APOBEC-3G (Homo sapiens), sequence (Q9HC16 whole entry, looked up): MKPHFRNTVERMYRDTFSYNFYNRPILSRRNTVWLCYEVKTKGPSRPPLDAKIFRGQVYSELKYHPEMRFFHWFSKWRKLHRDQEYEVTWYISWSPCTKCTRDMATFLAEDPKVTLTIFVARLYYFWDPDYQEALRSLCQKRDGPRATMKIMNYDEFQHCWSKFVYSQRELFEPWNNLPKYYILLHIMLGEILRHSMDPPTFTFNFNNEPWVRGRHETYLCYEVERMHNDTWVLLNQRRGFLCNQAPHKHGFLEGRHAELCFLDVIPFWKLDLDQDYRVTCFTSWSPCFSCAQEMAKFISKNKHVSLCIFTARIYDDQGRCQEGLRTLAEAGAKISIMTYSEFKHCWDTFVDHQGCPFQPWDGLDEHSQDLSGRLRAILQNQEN
Lethal(3)malignant brain tumor-like protein 1 (Homo sapiens), sequence (Q9Y468 whole entry, looked up): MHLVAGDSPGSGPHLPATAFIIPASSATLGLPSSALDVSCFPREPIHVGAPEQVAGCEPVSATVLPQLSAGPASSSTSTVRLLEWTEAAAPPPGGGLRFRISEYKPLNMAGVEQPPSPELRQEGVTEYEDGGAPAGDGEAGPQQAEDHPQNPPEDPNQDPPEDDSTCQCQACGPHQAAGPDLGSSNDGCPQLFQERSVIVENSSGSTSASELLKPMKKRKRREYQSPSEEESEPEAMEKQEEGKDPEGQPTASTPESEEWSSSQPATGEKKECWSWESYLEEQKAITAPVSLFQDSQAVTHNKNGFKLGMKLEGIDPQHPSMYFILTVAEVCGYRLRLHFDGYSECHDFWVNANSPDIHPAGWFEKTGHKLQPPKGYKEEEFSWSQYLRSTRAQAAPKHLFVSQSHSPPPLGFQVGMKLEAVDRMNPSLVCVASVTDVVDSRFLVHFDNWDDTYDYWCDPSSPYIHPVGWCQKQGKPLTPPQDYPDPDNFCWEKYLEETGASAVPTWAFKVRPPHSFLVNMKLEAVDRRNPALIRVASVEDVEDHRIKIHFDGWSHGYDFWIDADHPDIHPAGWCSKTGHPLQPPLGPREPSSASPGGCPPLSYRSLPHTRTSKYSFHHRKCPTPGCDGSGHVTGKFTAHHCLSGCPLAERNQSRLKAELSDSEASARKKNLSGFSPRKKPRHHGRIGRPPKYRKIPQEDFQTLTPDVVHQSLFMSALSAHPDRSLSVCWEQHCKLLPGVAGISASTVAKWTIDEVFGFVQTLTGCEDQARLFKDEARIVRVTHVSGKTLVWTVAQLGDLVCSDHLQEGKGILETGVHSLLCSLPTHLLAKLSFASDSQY

## Cc1cc2c(cc1C)C(c1ccccc1OC(C)C)CC(=O)N2 (centres undefined)
[1]
  Potency: inactive
[2]
  Potency: inactive
[3]
  Potency: 33.8 µM (active)
[4]
  Potency: inactive

## CN(C)c1ncc2ncc(=O)n(Cc3cccs3)c2n1
[5]
  activity change, negative = inhibition: -18.4%
[6]
  Potency: > 9.22 µM

## CCOc1ccc2nc3cc(N=Nc4ccc(N)nc4N)ccc3c(N)c2c1
[6]
  Potency: > 46 µM

## CC(C)=CCc1c(O)cc(O)c2c1O[C@H](c1ccccc1)CC2=O
[7]
  Potency: 12.6 µM (active)
[8]
  Potency: 1 µM (active)
[9]
  outcome: inactive

## O=c1c(O)c(-c2ccccc2)oc2ccc3occc3c12
[7]
  Potency: 3.16 µM (active)
[10]
  Potency: inactive
[11]
  Potency: inactive

## Nc1nc(N)c(-c2cccc(C(F)(F)F)c2)c(Cc2cccc(C(F)(F)F)c2)n1
[8]
  Potency: 2.51 µM (active)

## CC(C)=CCc1c2c(c3occ(-c4ccc(O)cc4)c(=O)c3c1O)C=CC(C)(C)O2
[10]
  Potency: inactive
[11]
  Potency: inactive

## Cc1ccc(/C=C/C(=O)Nc2ccc([N+](=O)[O-])c(NC(=O)/C=C/c3ccc(C)o3)c2)o1
[12]
  Potency: 3.77 µM (active)
[13]
  outcome: inactive

## CC(C)n1c(CNC(=O)c2ccccc2F)nnc1SCC(=O)NC1CCCCC1
[1]
  Potency: inactive
[2]
  Potency: inactive
[14]
  Potency: inactive

## COc1cc(NC(=O)c2ccccc2NS(=O)(=O)c2ccc(Cl)s2)cc(OC)c1
[1]
  Potency: inactive
[2]
  Potency: inactive
[14]
  Potency: inactive

## CC(C)CNC(=O)C1Nc2ccc(OC(F)(F)F)cc2C2C=CCC12 (centres undefined)
[1]
  Potency: inactive
[2]
  Potency: inactive
[14]
  Potency: inactive

## Cc1cc(NC2=CC(=O)C(=O)c3ccccc32)no1
[1]
  Potency: inactive
[2]
  Potency: inactive
[14]
  Potency: inactive

## CN(C)c1ccc(-c2[nH][nH]c(=O)c2NC(=O)c2ccc3ccccc3n2)cc1
[1]
  Potency: inactive
[2]
  Potency: inactive
[14]
  Potency: inactive

## O=C1NC[C@H](Cc2ccc(O)cc2)N(C[C@@H]2CCCN2C[C@H](Cc2ccc(O)cc2)N2C[C@H](Cc3ccccc3)N(CC3CCCCCC3)C(=O)C2=O)C1=O
[1]
  Potency: inactive
[2]
  Potency: inactive
[14]
  Potency: inactive

## Cc1cc(Cl)ccc1Oc1ccccc1C(=O)CC#N
[1]
  Potency: inactive
[2]
  Potency: inactive
[14]
  Potency: inactive

## CN1CCc2nc3sc(C(=O)C45CC6CC(CC(C6)C4)C5)c(N)c3cc2C1
[1]
  Potency: inactive
[2]
  Potency: 100 µM (active)
[14]
  Potency: inactive

## Cc1ccccc1C(=O)Nc1ccccc1N1CCCCC1
[1]
  Potency: inactive
[2]
  Potency: inactive
[14]
  Potency: inactive

## Cc1oc2ccc(O)c(CN3CCCCC3)c2c1C(=O)Nc1cccc(C(F)(F)F)c1
[1]
  Potency: inactive
[2]
  Potency: inactive
[14]
  Potency: inactive

## CCCCC(=O)N(C)c1c(CC)nc2c(OCc3ccc(C(F)(F)F)cc3)cccn12
[1]
  Potency: inactive
[2]
  activation: 3.08% [at 17.1 µM, percent relative to cAMP agonist control]
[14]
  activity change, negative = inhibition: -15.6% [at 30.8 µM]

## COc1ccc(OC)c(NC(=O)c2nc(S(=O)(=O)Cc3ccccc3)ncc2Cl)c1
[1]
  Potency: inactive
[2]
  Potency: inactive
[14]
  Potency: inactive

## COc1cc(/C=N/NS(=O)(=O)c2ccc3ccccc3c2)ccc1OCc1ccc(C(=O)O)cc1
[1]
  Potency: inactive
[2]
  Potency: inactive
[14]
  Potency: inactive

## C#Cc1ccc([C@@H]2C=C(C(=O)NCc3ccccc3)O[C@H](OCC)[C@H]2CCCO)cc1
[1]
  Potency: inactive
[2]
  Potency: inactive
[14]
  Potency: inactive

## Cc1cc2c(C)nc(N/N=C/c3ccc(F)cc3)nc2o1
[1]
  Potency: inactive
[2]
  Potency: inactive
[14]
  Potency: inactive

## C[n+]1cccc2c(Br)ccc([O-])c21
[1]
  Potency: inactive
[2]
  Potency: inactive
[14]
  Potency: inactive

## O=C(NC1(O)C(=O)c2ccccc2C1=O)c1ccccc1
[1]
  Potency: inactive
[2]
  Potency: inactive
[14]
  Potency: inactive

## Cc1ccc(C)c(NC(=O)CN(C)C(=O)c2ccccc2Cc2ccccc2)c1
[1]
  Potency: inactive
[2]
  Potency: inactive
[14]
  Potency: inactive

## Cc1nc2c(OCc3ccc(C(F)(F)F)cc3)cccn2c1N(C)Cc1cccs1
[1]
  Potency: inactive
[2]
  Potency: inactive
[14]
  Potency: inactive

## N#C/C(=C(/O)c1ccccc1F)c1nc2cc(C(F)(F)F)ccc2s1
[1]
  Potency: inactive
[2]
  activation: 1.01% [at 17.1 µM, percent relative to cAMP agonist control]
[14]
  activity change, negative = inhibition: 14.7% [at 30.8 µM]

## CC(C)n1nccc1N(Cc1ccc(Cl)cc1)S(=O)(=O)c1ccccc1
[1]
  Potency: inactive
[2]
  Potency: inactive
[14]
  Potency: inactive

## CC(C)C[C@H]1COCCS(=O)(=O)N1Cc1ccc(Cl)c(Cl)c1
[1]
  Potency: inactive
[2]
  activation: 1.63% [at 17.1 µM, percent relative to cAMP agonist control]
[14]
  activity change, negative = inhibition: -4.43% [at 30.8 µM]

## N=C1S/C(=C\c2ccco2)C(=O)N1c1ccc2c(c1)OCO2
[1]
  Potency: inactive
[2]
  Potency: inactive
[14]
  Potency: inactive

## Cc1cccc(NC(=O)CNC(=O)CCc2nc3sc4c(c3c(=O)[nH]2)CCCC4)c1C
[1]
  Potency: inactive
[2]
  Potency: inactive
[14]
  Potency: inactive

## O=C(CN1C(=O)/C(=C2/SC(=S)N(CCS(=O)(=O)O)C2=O)c2ccccc21)Nc1cccc(Br)c1
[1]
  Potency: inactive
[2]
  Potency: inactive
[14]
  Potency: inactive

## Cc1ccc(-c2ccc(CN3C(C(C)C)C(=O)N(Cc4cn(CCC5OCCO5)nn4)CCS3(=O)=O)cc2)c(C)c1 (centres undefined)
[1]
  Potency: inactive
[2]
  Potency: inactive
[14]
  Potency: inactive

## O=C(NC1(O)C(=O)c2ccccc2C1=O)c1c(Cl)cccc1Cl
[1]
  Potency: inactive
[2]
  Potency: inactive
[14]
  Potency: inactive

— PubChem BioAssay (NCATS)
